From PubChem BioAssay AID2283160 (EPA ToxCast) come the findings set out here.

Each structure is given as a SMILES string. Records with an inconclusive call do not appear. Activity calls are given as the source filed them. Rule for the calls: active = hit-call score of the fitted dose curve at least 0.9, where 1 is the maximum; inconclusive = response in the unintended direction; inactive = score below 0.9.

What is called AC50 is the concentration at which the activity in the assay is half-maximal.

In this test the target is human Fibroblast Growth Factor Receptor 3 (FGFR3), FGFR3 (gene 2261) (UniProt P22607). The experiment in a line: NVS_ENZ_hFGFR3: NovaScreen (NVS) Enzymatic Assay for human Fibroblast Growth Factor Receptor 3 (FGFR3). How it is done: NVS_ENZ_hFGFR3 is a biochemical, single-readout assay that uses extracted gene-proteins in a cell-free assay. Measurements were taken 1 hour after chemical dosing in a 384-well plate.NVS_ENZ_hFGFR3 is one of one assay component(s) measured or calculated from the NVS_ENZ_hFGFR3 assay. It is designed to make measurements of enzyme activity, a form of enzyme reporter, as detected with fluorescence intensity signals by Fluorescence and electrophoretic mobility shift technology.Data from the assay component NVS_ENZ_hFGFR3 was analyzed into 1 assay endpoint. This assay endpoint, NVS_ENZ_hFGFR3, was analyzed in the positive analysis fitting direction relative to DMSO as the negative control and baseline of activity. Using a type of enzyme reporter, loss-of-signal activity can be used to understand changes in the enzymatic activity as they relate to the gene FGFR3. Furthermore, this assay endpoint can be referred to as a primary readout, because this assay has produced multiple assay endpoints where this one serves a enzymatic activity function. To generalize the intended target to other relatable targets, this assay endpoint is annotated to the kinase intended target family, where the subfamily is receptor tyrosine kinase.
human Fibroblast Growth Factor Receptor 3 (FGFR3), FGFR3 (gene 2261), sequence (P22607 whole entry, looked up): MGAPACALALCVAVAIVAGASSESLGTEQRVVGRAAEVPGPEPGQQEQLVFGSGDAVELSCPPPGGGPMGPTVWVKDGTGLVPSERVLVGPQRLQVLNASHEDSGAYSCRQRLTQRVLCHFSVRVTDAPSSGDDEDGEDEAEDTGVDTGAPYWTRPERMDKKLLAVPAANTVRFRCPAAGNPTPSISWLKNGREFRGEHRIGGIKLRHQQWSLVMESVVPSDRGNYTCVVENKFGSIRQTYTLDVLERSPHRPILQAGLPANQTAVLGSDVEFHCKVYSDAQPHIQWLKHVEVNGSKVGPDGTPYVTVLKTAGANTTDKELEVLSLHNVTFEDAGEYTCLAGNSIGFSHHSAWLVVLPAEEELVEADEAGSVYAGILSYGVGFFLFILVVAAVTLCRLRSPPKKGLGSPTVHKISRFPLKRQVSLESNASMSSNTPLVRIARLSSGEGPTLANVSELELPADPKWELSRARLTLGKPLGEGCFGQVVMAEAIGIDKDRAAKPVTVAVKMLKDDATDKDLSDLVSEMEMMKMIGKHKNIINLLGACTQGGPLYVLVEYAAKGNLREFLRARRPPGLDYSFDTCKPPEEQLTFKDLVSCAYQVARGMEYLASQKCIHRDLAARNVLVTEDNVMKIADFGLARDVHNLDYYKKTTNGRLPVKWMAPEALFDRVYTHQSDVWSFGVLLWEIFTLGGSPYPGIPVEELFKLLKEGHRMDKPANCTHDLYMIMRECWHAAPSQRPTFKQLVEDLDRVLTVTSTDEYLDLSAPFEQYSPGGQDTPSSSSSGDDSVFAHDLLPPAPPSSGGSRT
Binding assays used specific radioligands (tritiated, iodinated) with non-radioactive competitive displacement ligands in agonist or antagonist protocols (as indicated) and various reference compounds and inhibitors to titrate specific binding to receptors and transporters. Most enzyme assays (CYPs, kinases, phosphatases, proteases, HDACs) used recombinant protein and specific substrates (fluorescence mostly, some colorimetric and radioactive) and inhibitors, followed by a biochemical separation of substrate and product. All assays for the biochemical HTS were initially run in duplicate at a single concentration (10 uM for CYP450 assays and 25 uM for all others). Assay-chemical combinations meeting a pre-defined threshold (e.g., 30% inhibition and other criteria defined below) were then run in singleton concentration-response format with maximum concentration of 20 uM for CYPs and 50 uM for all others. Each assay was run with positive and negative controls, and concurrent controls on every plate. The follow-up (secondary) screen tested active chemical-pairs in concentration series, as well as a few additional assays not tested in the primary screen, some selected negative inactives, and several cases re-run in the concentration series for confirmatory purposes.
`CN(C)[C@@H]1C(=O)C(C(N)=O)=C(O)[C@@]2(O)C(=O)C3=C(O)c4c(O)cccc4[C@@](C)(O)[C@H]3[C@H](O)[C@@H]12`: the AC50 was 14.5 µM (active). On to `COP(=O)(OC)OC=C(Cl)Cl`, for which the result was inactive. Same read-out and setting: the entry for `CCCC1COC(Cn2cncn2)(c2ccc(Cl)cc2Cl)O1` (stereo not given) is “inactive”. In the case of `CCCCN(CC)c1c([N+](=O)[O-])cc(C(F)(F)F)cc1[N+](=O)[O-]`, the compound was classed as inactive. On to `CNC(=O)Oc1ccccc1OC(C)C`, for which the result was inactive.

As to `CNC(=O)ON=C(SC)C(=O)N(C)C`, the result was inactive. The same measure, in the same setting: for `CCOc1cc(Oc2ccc(C(F)(F)F)cc2Cl)ccc1[N+](=O)[O-]` the value was “inactive”; for `CC(Oc1cccc(Cl)c1)C(=O)O` (stereo not given), “inactive”.

In the case of `CCCC(=NOCC)C1=C(O)CC(CC(C)SCC)CC1=O` (stereo not given), the call was inactive. As for `S=C([S-])NCCNC(=S)[S-].[Mn+2]`, the concentration at half-maximal activity (AC50) is 40.5 µM (active). As for `S=C(S)NCCNC(=S)S.[Mn+2].[S-]C([S-])=NCCN=C([S-])[S-].[Zn+2]`, the AC50 was 38.2 µM (active). With `CN(C)C(=S)SSC(=S)N(C)C`, the call was inactive. Same read-out and setting: the entry for `CCCOc1nn(C(=O)NS(=O)(=O)c2ccccc2C(=O)OC)c(=O)n1C` is “inactive”; for `CSc1nnc(C(C)(C)C)c(=O)n1N` it is “inactive”; for `COCC(C)N(C(=O)CCl)c1c(C)csc1C` (stereo not given) it is “inactive”.
